Among all 2,100 compounds or so, about 670 (32%) were called active. Another 50% or so got no clear call; they are omitted. Calls come from the whole dose curve; as a rule, active = well fitted inhibition curve with a large enough effect; inconclusive = small, poorly fitted or top-dose-only effect; inactive = no such curve, though single readings can be large or run the other way. Some of the results follow.

The record followed here is PubChem BioAssay AID1745847 (National Center for Advancing Translational Sciences (NCATS), 2022).
% is set by controls: 0 for no effect and ±100 for the full control effect; potency is the fitted concentration of half-maximal effect.

The test is described as follows: CMV-Luciferase Counterscreen for Inhibitors of ATXN expression. Note: nearly all actives have a fitted effect of over 55% in size. Conditions: HEK-293 CMV-luciferase reporter, luminescence, 24 h; series mostly up to 57.5 µM.
Take `O=C(N/N=C/c1c(O)n(Cc2ccccc2)c(=O)c2ccccc12)c1cccnc1`: the Potency is 12.6 µM (active).
As to `CCSc1nc2ccccc2n1C(=O)/C=C\c1ccc(OC)c(OC)c1`, the Potency is 14.1 µM (active).
Still for that read-out and setting: next, `CCCCC(=O)NC(c1ccccc1OC)c1ccc2cccnc2c1O` (configuration not stated): 2.82 µM (active).
On the same count and under the same terms, next, `CC1(C(=O)NCc2ccccc2Br)CCN1C(=O)Cc1ccc(-c2ccccc2)cc1` (configuration not stated): 20 µM (active); `COc1cccc(/C=N/NC(=O)c2c(C)nc3ccc(Cl)cn23)c1O`: 1.41 µM (active).
In the case of `CCCC(=O)NC(c1ccc(C)cc1)c1ccc2cccnc2c1O` (configuration not stated), the Potency is 2 µM (active).
For the molecule `O=C(C1CC(=O)N(c2ccc3c(c2)OCCO3)C1)N1CCN(c2ccccc2)CC1` (configuration not stated), the activity change, negative = inhibition is -8.65% [at 11.4 µM] (inactive).
With `CC(C)(C)c1ccc(OCCn2nc(C(=O)O)c3ccccc3c2=O)cc1`, the Potency entry was “inactive”.
As to `COc1cc(C#Cc2c(-c3cncn3C)n(C)c3ccc(-c4ccc(CN5CCOCC5)cc4)cc23)cc(OC)c1`, the activity change, negative = inhibition is -6.42% [at 11.4 µM] (inactive).
With `CCc1ccc(/C=C/C(=O)c2cc(Br)ccc(=O)c2O)cc1`, the Potency result was “inactive”.
As for `Cc1ccc2[nH]c(O)c(N=NC(=O)C3CC3c3ccccc3)c2c1Br` (configuration not stated), the activity change, negative = inhibition was -21.9% [at 11.4 µM] (inactive).
With `Cc1nc(N2CCN(c3ccccn3)CC2)c2c(C)c(C(=O)N3CCN(c4ccc(F)cc4)CC3)sc2n1`, the Potency was 14.1 µM (active).
As to `Cc1cccn2c(=O)c3cc(C(=O)NCCc4ccccc4)c(=N)n(CCCn4ccnc4)c3nc12`, the Potency result was “inactive”.
Still for that read-out and setting: next, `CCCCC(=O)N(CCOC)c1nnc(-c2ccccc2C)s1`: “inactive”; `Cc1[nH]c(-c2ccc(F)cc2)cc1C(=O)N1CCN(c2ccc(Cl)cc2)CC1`: 22.4 µM (active).
Turning to `Cc1cc(C)c2nc(NNC(=O)c3ccc(S(=O)(=O)N4CCc5ccccc5C4)cc3)sc2c1`, the Potency is 3.16 µM (active).
Still for that read-out and setting: next, `COCCNC(=O)c1cccc(Nc2nc(-c3ccccc3)c3cc(Cl)ccc3n2)c1`: 15.8 µM (active); `COc1cccc(CNc2nc3cc(-c4ccc(C(=O)N5CCN(C)CC5)cc4)sc3c(=O)n2C)c1`: 12.6 µM (active).
Still for that read-out and setting: the figure for `Cc1c(C(=O)Nc2nonc2-c2ccc(F)cc2)oc2ccc(F)cc12` is 11.2 µM (active).
For `CC[n+]1c(/C=C/N(C)c2ccccc2)oc2ccc(F)cc21`, the Potency was 15.8 µM (active).
Consider `COc1ccc(NC(=O)N2CCN(c3nc(-c4cccc(OC)c4)cs3)CC2)cc1`, for which the Potency is 3.55 µM (active).
`CN(C)CCNC(=O)c1cccc(-c2cnc3c(NC=O)cc(-c4cccc(C(F)(F)F)c4)cn23)c1`: the Potency was 22.4 µM (active).
As for `NC(N)=N/N=C/c1ccc2cccc(OCc3ccccc3)c2n1`, the Potency is 22.4 µM (active).
Still for that read-out and setting: next, `NNC(=O)/C(=N/Nc1ccccc1)S(=O)(=O)c1ccc(Cl)cc1`: 3.55 µM (active); `Cc1[nH]n2c(=O)cc(C(C)(C)C)nc2c1-c1ccccc1`: 3.55 µM (active).
`Cc1cnc(NC(=O)C2CC(=O)N(c3cccc(Cl)c3)C2)s1` (configuration not stated): the activity change, negative = inhibition was 51.5% [at 11.4 µM] (inactive).
Still for that read-out and setting: next, `COC(=O)[C@H]1C[C@H](OC(=O)NC2CC2)[C@@]2(O)CN(S(=O)(=O)c3ccc(C)cc3)CC2[C@H]1C(=O)OC` (some centres not stated): 4.52% [at 11.4 µM] (inactive); `Cc1ccc(-c2nc3cc(Br)cnc3nc2-c2ccc(C)cc2)cc1`: -25.9% [at 11.4 µM] (inactive).
On to `COc1ccc(N2C3=C(CC4=C2CC(C)(C)CC4=O)C(=O)CC(C)(C)C3)cc1`, for which the activity change, negative = inhibition is -2.52% [at 11.4 µM] (inactive).
Turning to `CCCC(=O)NC(c1ccc(Cl)cc1Cl)c1ccc2cccnc2c1O` (configuration not stated), the Potency was 2.51 µM (active).
On to `Cc1ccn2c(Nc3ccccc3C)c(-c3ccccn3)nc2c1`, for which the Potency was 5.01 µM (active).
For `CNc1nc2c(N)ncnc2n1[C@H]1O[C@@H](CO)[C@H](O)[C@@H]1O`, the activity change, negative = inhibition is 119% [at 11.4 µM] (inactive).
On to `NS(=O)(=O)c1ccc(CCNC(=O)COC(=O)/C=C/c2cc(Br)ccc2F)cc1`, for which the activity change, negative = inhibition was -4.52% [at 11.4 µM] (inactive).
Still for that read-out and setting: the figure for `CC1CC(C)CN(CCCNC(=O)c2cc3c(s2)-c2ccccc2OC3)C1` (configuration not stated) is -23% [at 11.4 µM] (inactive).
Turning to `CC(C)(C)OC(=O)NNc1c2ccccc2nc2ccccc12`, the Potency is 2.24 µM (active).
With `Cc1ccc(-c2nc3ccc(Cl)cn3c2CC(C)(C)C)cc1`, the activity change, negative = inhibition is -2.84% [at 11.4 µM] (inactive).
As for `CCCCC(=O)NC(c1ccccc1Cl)c1ccc2cccnc2c1O` (configuration not stated), the Potency is 2.51 µM (active).
On the same count and under the same terms, next, `CCOC(=O)C1CCN(c2ncnc3c2cnn3-c2ccc(Cl)cc2)CC1`: 2.24 µM (active).
With `O=c1[nH]c(CN2CCN(c3ncccn3)CC2)nc2c(Br)cc(Br)cc12`, the activity change, negative = inhibition is -16.4% [at 11.4 µM] (inactive).
Consider `CCOC(=O)c1cnc2ccc(OC)cc2c1Nc1ccc(N2CCN(C)CC2)cc1`, for which the Potency entry was “inactive”.
Still for that read-out and setting: the figure for `O=C(N/N=C/c1c(O)ccc2ccccc12)c1cccc(C(F)(F)F)c1` is 2.82 µM (active); for `Cc1onc(-c2c(F)cccc2Cl)c1C(=O)Nc1nnc(C(F)(F)F)s1` it is 1.41 µM (active); for `CCC(CC)C(=O)c1c[nH]c(C(=O)NCc2ccccn2)c1` it is “inactive”.
Still for that read-out and setting: next, `Cc1cc(C)c(O)c(CN(C)Cc2cc(Cl)cc(Cl)c2O)c1`: 10 µM (active); `Cc1ccc(/C=C2\SC(=S)N(CCCC(=O)Nc3ccc(O)cc3)C2=O)cc1`: 3.16 µM (active).
For `NC(Cc1ccc(C(F)(F)F)cc1)c1csc(Nc2ccc(C(=O)NCc3ccco3)cn2)n1` (configuration not stated), the activity change, negative = inhibition is -23.4% [at 11.4 µM] (inactive).
Take `CC(C(=O)c1ccc(-c2ccccc2)cc1)[n+]1cccc(NC(=O)c2ccccc2)c1` (configuration not stated): the activity change, negative = inhibition is -21.8% [at 11.4 µM] (inactive).
`Cc1ccc(NC(=O)c2cnc(N3CCN(c4ccccn4)CC3)c3ccccc23)c(Br)c1`: the Potency was 14.1 µM (active).
Consider `COc1ccc(C(=O)NC(=S)NNC(=O)c2c(-c3ccccc3)noc2C)cc1OC`, for which the Potency was 10 µM (active).
As to `CCc1nc2c(OCc3ccc(Cl)cc3Cl)cccn2c1N(C=O)Cc1ccc(OC)cc1`, the Potency was 3.16 µM (active).
The same measure, in the same setting: next, `COc1ccc(-c2n(CC(=O)OC3CC(C)CCC3C(C)C)c3ccccc3[n+]2C)cc1` (configuration not stated): 3.16 µM (active); `C=CCc1cccc(/C=N/NC(=O)c2ccccc2Br)c1O`: 10 µM (active).
On the same count and under the same terms, next, `CC(Oc1ccc(F)cc1)C(=O)Nc1nc(-c2ccccn2)cs1` (configuration not stated): 2.51 µM (active); `FC(F)(F)c1cc(-c2ccccn2)nc2cc(-c3ccccc3)nn12`: “inactive”.
On to `Nc1ccc2c(c1)OC1(CCCC1)O2`, for which the activity change, negative = inhibition was -27.3% [at 11.4 µM] (inactive).
As for `CN(C)CCCNC(=O)/C=C/c1ccc(OCc2c(F)cccc2Cl)cc1`, the Potency entry was “inactive”.
On the same count and under the same terms, next, `Nc1ccn([C@@H]2O[C@H](CO)[C@@H](O)C2O)c(=O)n1` (some centres not stated): 2.51 µM (active).
Still for that read-out and setting: next, `CN(Cc1ccccc1)C1=CC(=[N+]2CCCC2)CC(C)(C)C1`: 0.447 µM (active); `Cc1cccc2c1-c1sc(C(=O)Nc3ccccc3N3CCN(C)CC3)cc1CO2`: 22.4 µM (active).
On the same count and under the same terms, next, `COCCCn1c(-c2ccc(S(=O)(=O)N3CCOCC3)cc2)csc1=Nc1ccccc1`: 3.98 µM (active); `CN(C)CCNC(=O)c1cccc(-c2cnc3c(NC=O)cc(/C=C/c4ccccc4)cn23)c1`: “inactive”.
As to `O=C(Nc1nnc(-c2ccc(F)cc2)o1)c1cc(Cl)sc1Cl`, the Potency is 10 µM (active).
